HP1b chromo inh: HP1-beta chromodomain-methylated histone interaction inhibition. P83916. AlphaScreen HP1-beta / biotin-H3K9me3 peptide binding. Potency, µM (doses to about 114 µM), hits mostly inhibitors. actives 0.56% (n = 390,000). AID 540317; note: nearly all actives have a fitted effect of over 70% in size
Target sequence (P83916 whole entry, looked up): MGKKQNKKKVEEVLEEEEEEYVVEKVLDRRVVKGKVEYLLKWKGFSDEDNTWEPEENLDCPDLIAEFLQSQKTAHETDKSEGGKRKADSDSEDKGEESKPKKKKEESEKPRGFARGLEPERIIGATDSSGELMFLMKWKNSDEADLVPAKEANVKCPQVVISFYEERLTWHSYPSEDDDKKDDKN
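AlphaScreen: HP1-beta (50 nM) preformed 30 min with biotin-H3(1-18)K9me3 peptide (50 nM) in PBS pH 7.4, 0.01% Tween-20. Compound added for 30 min at RT, then streptavidin donor/nickel chelate acceptor beads (10 ug/mL) for 30 min.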
Six1-Eya2 blk: blocks human Six1 binding to Eya2. Q15475+O00167. AlphaScreen GST-Six1/His-Eya2 binding, biochemical; stronger effect = lower value. activity change, % (no concentration beside the values). actives 0.56% (n = 360,000); in the data active = activity change below about -65%; inconclusive = mostly about -30% to -63%
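AlphaScreen luminescence read after one hour at 37 °C in darkness. Pin-transferred compounds met GST-Six1 and His-Eya2 protein (5X stock 250 nM/500 nM) plus glutathione donor and Ni-chelate acceptor beads (5X, 50 ug/mL).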
JMJD2A Tudor: blocks the human JMJD2A Tudor domain | actives 4.4% (n = 390,000) | O75164 | AlphaScreen JMJD2A-Tudor / H3K4me3 peptide binding | Potency, µM (series often up to 114 µM), hits mostly inhibitors; note: nearly all actives have a fitted effect of over 50% in size
G9a inh: G9a (human) methyltransferase inhibition | G9a H3K9 monomethylation, AlphaScreen, 2 h | Potency, µM (highest dose often 102 µM), usual class: inhibitors | actives 8.8% (n = 350,000); note: nearly all actives have a fitted effect of over 75% in size
Target sequence (Q96KQ7 913-1193 limits assumed): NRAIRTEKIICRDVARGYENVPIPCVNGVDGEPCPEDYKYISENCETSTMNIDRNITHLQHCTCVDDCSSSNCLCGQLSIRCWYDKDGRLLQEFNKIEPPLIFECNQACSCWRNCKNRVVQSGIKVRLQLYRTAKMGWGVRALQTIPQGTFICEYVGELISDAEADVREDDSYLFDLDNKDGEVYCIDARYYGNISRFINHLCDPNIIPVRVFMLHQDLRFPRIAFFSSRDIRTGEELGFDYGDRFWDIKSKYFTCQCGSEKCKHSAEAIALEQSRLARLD
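G9a (20 nM) preincubated 15 min RT with compounds, then 500 nM biotinylated H3K9 peptide and 20 uM SAM added; 2 h RT reaction. Monomethyl-H3K9 product detected by AlphaScreen with anti-H3K9me1 antibody, streptavidin donor and anti-rabbit IgG acceptor beads.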
BAZ2B block: BAZ2B (human) inhibition; Q9UIF8; AlphaScreen BAZ2B-H3K14Ac peptide displacement; actives 4.4% (n = 360,000); Potency, µM (highest dose often 114 µM), hits mostly inhibitors; AID 504333; note: nearly all actives have a fitted effect of over 60% in size
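Compounds, titrated to a top concentration of 110 uM, were incubated 30 min at room temperature with preformed BAZ2B/acetyl-K14 H3 peptide complex (50 nM each). Proximity signal was measured by AlphaScreen after 20 min with beads.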
CtBP-E1A blk: CtBP/E1A binding inhibition. AlphaScreen GST-E1A/His-CtBP binding, 1536-well; stronger effect = lower value. activity change, % (no concentration beside the values). actives 0.49% (n = 340,000); in the data active = activity change below about -65%; inconclusive = mostly about -30% to -63%
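Steps: dispense buffer (Tris pH 8.0, NaCl 300 mM, TCEP 1 mM, BSA, Tween 20); add 5X protein mix (GST-E1A, His-CtBP, 125 nM each); pin 23 nL compound; 2 h at 37 °C, dark; add 5X beads (50 ug/mL); 1 h; read.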
A number is an active result; - = inactive; ? = inconclusive; . = not tested or not shown; [ ] = dose if it differs, or a comment. In the library only some 10% were active in any assay of this set; here they are far more common. Unless noted, calls come from the whole dose curve; as a rule, active = well fitted inhibition curve with a large enough effect; inconclusive = small, poorly fitted or top-dose-only effect; inactive = no such curve, though single readings can be large or run the other way.

SMILES	HP1b chromo inh	Six1-Eya2 blk	JMJD2A Tudor	G9a inh	BAZ2B block	CtBP-E1A blk
Cc1cc(C(=O)COc2ccccc2C(N)=O)c(C)n1C	-	-	-	-	.	-
CCCOC(=O)/C(C(N)=NCc1ccccc1)=C(\O)OCCC	-	-	-	-	-	-
Cc1ccc(CNC(=O)CCCN2C(=O)CCn3nc(-c4cccn4C)cc32)cc1	-	.	-	-	?	.
CCC(=O)NC(NC(=S)Nc1cccc2cccnc12)C(Cl)(Cl)Cl (stereo unspecified)	-	-	-	?	?	-
COc1ccc(C2NCCc3c2[nH]c2ccccc32)cc1CN1CCc2cc(OC)c(OC)cc2C1C (stereo unspecified)	-	-	-[11.4 µM]	44.7µM	?	-
O=C(COC(=O)CC1CCCC1)Nc1cc2c(cc1Cl)C(=O)c1ccccc1C2=O	-	-	56µM	?	56µM	-
CC1CCN(C(=O)Cn2cc(SCc3ccccc3)c3ccccc32)CC1	-	.	-	-	-	.
N#Cc1nc(-c2ccccc2Cl)oc1N1CCCCC1	?	?	?	35µM	22µM	-
c1ccc(N2CCN(Cc3cccn3-c3nnc(N4CCN(C5CCCCC5)CC4)s3)CC2)cc1	-	.	-	-	-	.
c1ccc(-c2ccccc2OCCOCCN2CCNCC2)cc1	-	-	-	.	22.4µM	-
Cc1ccc(NC(=O)CN2C(=O)S/C(=C\c3cc(C)n(-c4cccc(C(=O)O)c4)c3C)C2=O)cc1	-	-	56µM	.	45µM	-
S=c1[nH]cc(-c2ccccc2)n1-c1ccccc1Cl	-	-	50µM	?	-	-
Cn1c2c(c(=O)[nH]c1=O)C(c1ccc(O)cc1)C1=C(N2)c2ccccc2C1=O (stereo unspecified)	35.5µM	-	50.1µM	35.5µM	-	-
O=C(CN1C(=O)NC2(CCCCCCC2)C1=O)Nc1ccc(OC(F)F)cc1	-	-	-	.	.	-
C=CCn1c(SCC(=O)Nc2ccc3c(c2)OCCO3)nnc1-c1ccccn1	-	-	89µM	-	?	-
CC(=O)Nc1ccc(S(=O)(=O)NC2=C(N3CCN(c4ccc(F)cc4)CC3)C(=O)c3ccccc3C2=O)cc1	25µM	-79	22µM	2.8µM	22µM	-78
O=C(O)c1nccnc1C(=O)Nc1ccc(Cl)cn1	-	-	?	45µM	?	-
CN(C)C(CNC(=O)c1cc(S(=O)(=O)N(C)c2ccccc2)ccc1Cl)c1ccccc1 (stereo unspecified)	-	-	?	-	-	-
CC(C)(C)Nc1c2ccccc2nc2ccccc12	-	-	-	-[2.33 µM]	-	-
COCCCNC(=S)NNC(=S)Nc1cccc(Cl)c1	-	-	3.2µM	.	-	.
CCCN(CCO)Cc1ccc(Br)cc1	?	-	20µM	8.91µM	?	-
O=C(CSc1c2c(nc3ccccc13)CCCC2)NCc1ccco1	-	-	-	?	-	-
Nc1c(C(=O)N2CCOCC2)sc2nc(N3CCOCC3)c3c(c12)CCCC3	-	-	?	10µM	-	.
CCc1nnc(NS(=O)(=O)c2ccc(NC(=O)CCC(=O)OC)cc2)s1	-	-	-	-	?	-
Cc1c(C=O)c2ccccn2c1C(=O)c1cccs1	-	-	-	50µM	-	?
SMILES	HP1b chromo inh	Six1-Eya2 blk	JMJD2A Tudor	G9a inh	BAZ2B block	CtBP-E1A blk
N#CC1=C2SCN(C3CCCCC3)CN2C(=O)CC1c1ccc(Cl)cc1 (stereo unspecified)	?	.	16µM	2µM	.	.
COc1ccc(CN2CCC(C(=O)c3cccc(Cl)c3)CC2)cc1	-	-	-	-[0.501 µM]	-	-
CC(=O)c1ccc(OCCCC(=O)n2nnc3ccccc32)cc1	-	-	79µM	-	-	-
CCN(CC)C(=O)c1cn(CCC#N)nc1-c1ccc2ccccc2c1	-	-	-	-	-	-
CC[C@@]1(C(=O)OC)N[C@H](CN(C)C(=O)Nc2ccc(OC)cc2)[C@@H]2C(=O)N(Cc3ccccc3)C(=O)[C@@H]21	-	-	-	.	.	-
COc1ccc(-c2cc(=O)oc3c(C)c(O)c(CN(C)C)cc23)cc1	-	-	22µM	-[12.7 µM]	-	-
Cc1ccc(CSc2nnc([C@@H](N)C(C)C)o2)cc1	-	.	-	-	-	.
O=S(=O)(Nc1cc(C(F)(F)F)ccc1N1CCOCC1)c1ccccc1	-	-	-	-	-	.
COc1cc(/C=C2\NC(=S)N(C)C2=O)ccc1O	-	-	-	?	?	-
CC(C)(C)C1=CC(=O)C(=O)C(C(C)(C)C)=C1	?	-	18µM	1.6µM	28µM	.
COc1ccc(NC(=O)C2CCC(CNS(=O)(=O)c3ccc(Br)s3)CC2)c(OC)c1 (stereo unspecified)	-	.	-	-	-	.
O=C(NCc1csc2ccccc12)Nc1cc(Cl)cc(Cl)c1	-	-	-	?	-	-
COC(=O)c1c(C)[nH]c(C)c1-c1ccccc1	-	-	-	-[2.33 µM]	-	-
CCc1nnc(NS(=O)(=O)c2ccc(NC(=S)NC(=O)c3ccncc3)cc2)s1	-	-	?	50µM	?	-
CCOc1ccccc1CN1CCc2nc(N3CCN(C)CC3)ncc2C1	-	.	-	-[12.7 µM]	79µM	.
CCn1c(=O)cc(SCC(=O)N2CCN(C3CCCCC3)CC2)c2ccccc21	-	-	-	-	-	-

Bioassay records deposited in PubChem by National Center for Advancing Translational Sciences (NCATS).
